# Screening data as filed in PubChem BioAssay.
# Shown are actives, neighbours in structure and some others; about 18% of the full set was active somewhere.
# PLK1 PBD block: inhibitors of human PLK1 polo-box domain binding; AID 720504; actives 2.8% (n = 360,000); Potency, µM, without a hit: max response, negative = inhibition, hits mostly inhibitors; P53350; Plk1 PBD binding of FITC phosphopeptide, fluorescence polarization; note: series mostly up to about 57 µM; nearly all actives have a fitted effect of over 65% in size
# Target sequence (P53350 whole entry, looked up, the tested form may be a part): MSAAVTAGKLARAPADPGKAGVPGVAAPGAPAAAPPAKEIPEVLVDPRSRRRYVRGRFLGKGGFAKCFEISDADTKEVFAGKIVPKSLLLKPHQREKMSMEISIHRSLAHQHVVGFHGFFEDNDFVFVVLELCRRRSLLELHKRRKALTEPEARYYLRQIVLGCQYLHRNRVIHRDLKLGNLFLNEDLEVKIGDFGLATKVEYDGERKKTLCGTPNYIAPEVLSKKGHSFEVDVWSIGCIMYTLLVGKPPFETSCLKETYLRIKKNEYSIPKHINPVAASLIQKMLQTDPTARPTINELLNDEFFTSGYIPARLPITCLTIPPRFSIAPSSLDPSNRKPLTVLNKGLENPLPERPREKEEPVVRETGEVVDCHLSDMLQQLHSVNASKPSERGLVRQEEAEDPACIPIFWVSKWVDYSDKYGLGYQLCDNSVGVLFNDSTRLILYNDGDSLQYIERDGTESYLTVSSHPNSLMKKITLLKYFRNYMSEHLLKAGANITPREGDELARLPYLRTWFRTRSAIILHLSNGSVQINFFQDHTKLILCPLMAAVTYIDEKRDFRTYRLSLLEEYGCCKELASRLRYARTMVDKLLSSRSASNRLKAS
# DT40 TDP1 no CPT: qHTS for Inhibitors of human tyrosyl-DNA phosphodiesterase 1 (TDP1): qHTS in cells in absence of CPT; actives 15% (n = 420,000); Potency, µM (top dose mostly 46.2 µM), without a hit: at the top dose activity change, negative = growth inhibition, actives largely listed as inhibitors; DT40 Tdp1-/- hTDP1 cells, no CPT, ATP luminescence, 48 h; note: nearly all actives have a fitted effect of over 55% in size
#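 Camptothecin absent (DMSO only). Human TDP1-complemented DT40 knockout cells, 400 cells/well, 37 °C for minimum 48 hr; ATP measured via CellTiter-Glo, 30 min dark incubation, luminescence.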
# TDP1 inh: inhibitors of human tyrosyl-DNA phosphodiesterase TDP1; Q9NUW8; recombinant TDP1, AlphaScreen DNA substrate cleavage; Potency, µM (doses to about 130 µM), inactives show top-dose activity change, negative = inhibition, most hits filed as inhibitors; actives 0.28% (n = 350,000); AID 485290; note: nearly all actives have a fitted effect of over 40% in size
#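 Recombinant human Tdp1 (E. coli-expressed, 1 nM final) preincubated with compounds 15 min at room temperature, then 5'-biotin/3'-phosphotyrosine-FITC DNA substrate (15 nM final) added for 5 min. AlphaScreen beads (10 ug/ml final) added 10 min; cleavage lowers signal.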
# VDR inhibitor: vitamin D3 receptor (human) inhibition. P11473. VDR-SRC2-3 peptide fluorescence polarization, 2 h. Potency, µM, for the others: max response, negative = inhibition, usual class: inhibitors. actives 0.93% (n = 400,000). AID 504847
#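 Reagent solutions, kept cold and dark, are dispensed first; compounds are then pinned in at 23 nl, plates briefly spun, and incubated 2 h at ambient temperature. Inhibition of VDR–SRC2-3 peptide binding is read by fluorescence polarization.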
# KAT2A inh: blocks human GCN5L2 histone acetyltransferase; GCN5L2 HAT assay, ThioGlo1 CoA-SH fluorescence; Potency, µM (top dose mostly 58.9 µM), without a hit: at the top dose activity change, negative = inhibition, actives largely listed as inhibitors; actives 0.21% (n = 390,000)
#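 GCN5L2 (20 nM) in 50mM HEPES pH 7.5, 0.1mM EDTA, 0.01% Tween-20 preincubated 15 min with compounds at room temperature. Reaction started with H3(1-25) 75uM, acetyl-CoA 70uM, ThioGlo1 50uM; CoA-thiol fluorescence (Ex340/Em540) read at 0 and 20 min.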
# TDP1 cell CPT: DT40-hTDP1 cell growth loss with CPT. chicken DT40 Tdp1-/-;hTDP1 cells + 20 nM CPT, ATP luminescence, 48 h. Potency, µM (highest dose often 46.2 µM), for inactives: at the top dose activity change, negative = growth inhibition, usual class: inhibitors. actives 12% (n = 420,000); note: nearly all actives have a fitted effect of over 55% in size
#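 Chicken DT40 Tdp1-/- cells complemented with human TDP1, 400 cells/well, exposed to compounds plus 20 nM camptothecin for at least 48 h at 37 C; viability read as ATP content by CellTiter-Glo luminescence.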
# * hit, by the source's call; ? = inconclusive; nt = no result given; [ ] = remark or other dose. Calls come from the whole dose curve; as a rule, active = well fitted curve in the direction sought with a large enough effect; inconclusive = small, poorly fitted or top-dose-only effect, or another doubt; inactive = no such curve, though single readings can be large; an effect the other way counts as inactive or inconclusive. % is set by controls: 0 for no effect and ±100 for the full control effect; potency is the fitted concentration of half-maximal effect.
SMILES,PLK1 PBD block,DT40 TDP1 no CPT,TDP1 inh,VDR inhibitor,KAT2A inh,TDP1 cell CPT
Nc1nc(NCc2ccco2)nc(NC2CCCCC2)c1[N+](=O)[O-],-9%,-15%,5%,-9%,2%,1%
Cc1ccc(NC(=O)c2cc(S(=O)(=O)N3CCCc4ccccc43)ccc2F)cc1F,nt,6.5µM*,5%,13%,5%,16µM*
c1cc2c3c(c1)CCCN3CCC2,nt,-28%,nt,nt,nt,-11%
CCCCOc1ccc(C(=O)NNC(=O)c2cnccn2)cc1OC,-13%,21µM*,0%,-14%,3%,8.2µM*
COc1ccc(CCNC(=O)CCCCn2c(=O)c3ccccc3n(Cc3ccc(Cl)cc3)c2=O)cc1OC,nt,?,-1%,14%,-8%,23µM*
Cc1csc(NC(=O)CN(C)S(=O)(=O)c2cccc3cccnc23)n1,-16%,-21%,-8%,-7%,-21%,-26%
CC(C)C[C@H]1CNC(=S)N1C[C@H]1CCCN1C[C@H](Cc1ccccc1)N1C[C@H](CC(C)C)N(CCc2ccccc2)C1=S,9%,16µM*,nt,nt,nt,13µM*
COc1ccc(-c2nc3ccccn3c2Nc2ccccc2C)cc1,nt,?,8%,-5%,nt,11µM*
CCCCCc1ccc(OCCCC[n+]2cccc(C)c2)c(CCCCC)c1,-12%,1.2µM*,nt,-4%,-1%,2.3µM*
COCCCNC(=O)c1ccc(-n2nc(C(F)(F)F)cc2-c2cccs2)cc1,-18%,-29%,0%,-30%,2%,-30%
Cc1cccc(C(=O)Nc2c(-c3ccccc3)nc3cc(C)ccn23)c1,nt,21µM*,6%,6%,-13%,?
CC(C)COC(=O)NCCCOC(=O)Nc1ccccc1,-4%,?,0%,6%,-7%,?
N=c1c(C(=O)NCCc2ccccc2)cc2c(=O)n3ccccc3nc2n1CC1CCCO1 (centres undefined),0%,?,3%,7%,-24%,?
CCOc1c(O)ccc(/C=C2\SC(=S)NC2=O)c1[N+](=O)[O-],30µM*,-5%,0%,?,1%,23%
COc1ccccc1C=NN=C1c2ccccc2-c2ccccc21,8%,-8%,nt,-7%,nt,0%
COc1ccc(NCc2nc3ccccc3n2CCOc2ccc(C)cc2)cc1,-9%,16µM*,18%,-16%,-8%,16µM*
CCCN=C(C)c1c(-c2ccccc2)[nH]n(-c2nc3ccccc3s2)c1=O,-11%,26µM*,0%,28%,-3%,?
O=C1NC[C@H](CCCCN2C[C@H](Cc3ccc(O)cc3)N(CCc3ccccc3)C(=O)C2=O)N(CC2CCCCC2)C1=O,-1%,-4%,nt,nt,nt,30%
NNC(=O)c1ccc(COCC(F)(F)F)cc1,4%,2%,6%,1%,-9%,17%
Cc1csc2cc(-c3cccc([N+](=O)[O-])c3)c(-c3cccc([N+](=O)[O-])c3)c[n+]12,-6%,-5%,6%,3%,1%,9%
Cc1ccc(C(=O)O)cc1-c1ccc(/C=C2\SC(=O)N(CC(=O)Nc3ccccc3)C2=O)o1,?,?,40µM*,17%,-17%,15%
O=[N+]([O-])c1cccc(N/N=C/c2ccc(N3CCOCC3)cc2)c1,-15%,16µM*,9%,-2%,-9%,18µM*
CC(C)(C)S(=O)N1Cc2cc(C(=O)Nc3ccc(-c4ccccc4)cc3)nc(-c3cccc(-c4cc5ccccc5o4)c3)c2[C@@H]1CCO (some centres undefined),-19%,?,nt,nt,nt,?
O=C(Nc1ccc(N2CCOCC2)cc1)c1csc([C@@H]2C[C@H](O)[C@@H](CO)O2)n1,2%,-19%,nt,nt,nt,-14%
COc1cc2[nH]c(=O)n(CCCCCC(=O)N3CCN(c4ccccn4)CC3)c(=O)c2cc1OC,-2%,?,1%,4%,1%,?
SMILES,PLK1 PBD block,DT40 TDP1 no CPT,TDP1 inh,VDR inhibitor,KAT2A inh,TDP1 cell CPT
Cc1cc(S(=O)(=O)C(CNC(=O)COc2ccc(Cl)cc2)c2cccs2)ccc1F (centres undefined),nt,?,1%,11%,-3%,2.6µM*
CS(=O)(=O)Oc1ccc(/C=N/NC(=O)c2ccncc2)cc1,0%,0%,6%,-4%,-4%,8%
COc1cc(/C=C2\C(=N)N3N=C(S(C)(=O)=O)SC3=NC2=O)ccc1OC(=O)c1ccco1,?,-19%,nt,79µM*,-18%,3%
Cc1cccc(-n2nc([N+](=O)[O-])c(=NC3CCN(Cc4ccccc4)CC3)n2O)c1,2%,12µM*,1%,-10%,-6%,8.2µM*
O=C(CN1CCN(Cc2ccc(Cl)cc2)CC1)N/N=C/C=C/c1ccccc1[N+](=O)[O-],-1%,18µM*,5%,-4%,-9%,?
COC(=O)Nc1nc(-c2ccccc2)c(C(=O)c2ccc(Cl)cc2)s1,-3%,0.65µM*,4%,6%,1%,0.58µM*
CC1=C(C(=O)OCc2ccccc2)C(c2ccc3c(c2)OCO3)NC(=O)N1CCCC(=O)O (centres undefined),-14%,0.15µM*,nt,-19%,nt,?
CC(c1ccccc1)n1cnc2ccccc2c1=O (centres undefined),-4%,-18%,2%,12%,-2%,-16%
CCOC(=O)c1sc2nc(CN3CCN(c4cccc(C(F)(F)F)c4)CC3)[nH]c(=O)c2c1C,-7%,-24%,5%,-14%,-23%,-1%
Cc1c(Cl)cccc1NC(=O)c1ccco1,-10%,-3%,nt,-5%,2%,12%
CCOc1ccc(S(=O)(=O)N(CC)CC(=O)NCc2ccccn2)cc1C,-9%,?,?,5%,4%,-28%
COCCn1c(C)cc(O)c(C(c2ccccc2OC)N2CCN(c3ccccc3)CC2)c1=O (centres undefined),nt,-5%,-3%,-1%,-15%,-17%
CCN(CC)c1ccc(NC(=O)C2CCN(S(=O)(=O)c3c(C)noc3/C=C/c3ccccc3F)CC2)c(C)c1,nt,16µM*,7%,4%,-5%,21µM*
CCn1cc(C(=O)N(C)c2ccc(C(C)C)cc2)c2cc(OC)c(OC)cc2c1=O,nt,18µM*,9%,-1%,-4%,?
Cc1c(NC(=O)c2cc(-n3cnnc3)ccc2Cl)cccc1-c1nc2ccccc2s1,-4%,?,0%,10%,3%,-25%
C(=C\c1ccccc1)/CN1CCN(C(c2cccc3ccccc23)c2nnnn2-c2ccc3c(c2)OCCO3)CC1 (centres undefined),4%,8.2µM*,nt,nt,nt,13µM*
COc1ccc(CCNC(=S)N2CCC(C(N)=O)CC2)cc1,34µM*,-7%,nt,-1%,3%,-14%
